Test results from PubChem BioAssay AID1159580 (chemical genetic matrix, 2015).
Where “and” joins values, the source holds several entries; their conditions need not be identical. Identical values can stand only once. The whole screen tested about 5,500 compounds, of which about 2,000 (36%) were called active. Another 18% or so got no clear call; they are omitted. Rule as the data show it: active = normalized growth mostly below about 0.91 (no sharp cut-off); inconclusive = no clear call, values can overlap the other calls; inactive = mostly above about 0.92. The list shows a part of the results.

Experiment: chemical genetic growth profiling, strain panel (AID 1159580);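 also: tested at 20 µM; growth read once vehicle control cultures reached saturation at 30 °C; 1 = growth at the plate median or of vehicle wells; lower values mean less growth of the strain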
Conditions: S. cerevisiae deletion strains, growth OD
[1] = locus YMR307W, strain GAS1, hits give low values
[2] = locus YNL322C, strain KRE1, hits give low values

Measured: normalized growth

NC(C(=O)N[C@@H]1C(=O)N2C(C(=O)O)=C(Cl)CS[C@H]12)c1ccccc1 (stereo not given in full)
inactive: locus YAL040C, strain CLN3, hits give low values 0.986 | locus YDR363W, strain ESC2, hits give low values 1.03 | locus YER002W, strain NOP16, hits give low values 1 | [1] 0.998 | locus YNL175C, strain NOP13, hits give low values 1.01 | locus YNL197C, strain WHI3, hits give low values 0.99 | locus YNL224C, strain SQS1, hits give low values 1.01 | [2] 1 | locus YOR083W, strain WHI5 (second series), hits give low values 0.992

CC1=C(C(=O)O)N2C(=O)[C@@H](NC(=O)[C@@H](N)c3ccc(O)cc3)[C@H]2SC1
inactive: locus YAL013W, strain DEP1, hits give low values 0.993 | locus YAL021C, strain ccr4, hits give low values 1.02 | locus YAL026C, strain drs2, hits give low values 1.04 | locus YAL030W, strain snc1, hits give low values 1.03 | locus YBL061C, strain skt5, hits give low values 1.03 | locus YBR009C, strain hhf1, hits give low values 1.03 | locus YBR021W, strain FUR4, hits give low values 1.01 | locus YBR023C, strain chs3, hits give low values 1.06 | locus YBR171W, strain sec66, hits give low values 1.03 | locus YBR229C, strain ROT2, hits give low values 0.958 | locus YBR231C, strain swc5, hits give low values 1.04 | locus YBR279W, strain paf1, hits give low values 1.02 | locus YCL011C, strain gbp2, hits give low values 1.01 | locus YCL016C, strain dcc1, hits give low values 1.03 | locus YCL029C, strain bik1, hits give low values 0.984 | locus YCL061C, strain MRC1, hits give low values 1.04 | locus YCL069W, strain vba3, hits give low values 1.03 | locus YCR088W, strain abp1, hits give low values 1.02 | locus YDL005C, strain med2, hits give low values 1.03 | locus YDL035C, strain GPR1, hits give low values 0.956 | locus YDL040C, strain nat1, hits give low values 1.02 | locus YDL074C, strain BRE1, hits give low values 1.01 | locus YDL101C, strain DUN1, hits give low values 0.99 | locus YDL185W, strain tfp1, hits give low values 0.953 | locus YDL192W, strain arf1, hits give low values 0.971 | locus YDR001C, strain nth1, hits give low values 1.04 | locus YDR069C, strain doa4, hits give low values 1.05 | locus YDR101C, strain arx1, hits give low values 0.965 | locus YDR137W, strain rgp1, hits give low values 1.03 | locus YDR150W, strain NUM1, hits give low values 0.985 | locus YDR159W, strain sac3, hits give low values 1.04 | locus YDR162C, strain NBP2, hits give low values 0.967 | locus YDR195W, strain ref2 1 | locus YDR297W, strain sur2, hits give low values 1.03 | locus YDR318W, strain mcm21, hits give low values 0.994 | locus YDR334W, strain swr1, hits give low values 1.03 | locus YDR335W, strain msn5, hits give low values 1.02 | locus YDR388W, hits give low values 0.979 | locus YDR392W, strain spt3, hits give low values 1.05 | locus YDR502C, strain sam2, hits give low values 0.984 | locus YEL003W, strain gim4, hits give low values 1.03 | locus YEL037C, strain rad23, hits give low values 1.03 | locus YEL061C, strain CIN8 (second series), hits give low values 1.04 | locus YEL061C, strain CIN8, hits give low values 0.988 | locus YER015W, strain faa2, hits give low values 1.01 | locus YER016W, strain bim1, hits give low values 1.02 | locus YER110C, hits give low values 0.973 | locus YER111C, strain swi4, hits give low values 1.03 | locus YER155C, strain BEM2 (second series), hits give low values 1.07 | locus YER155C, strain BEM2, hits give low values 0.995 | locus YER167W, strain BCK2, hits give low values 0.995 | locus YFR010W, strain ubp6, hits give low values 1.06 | locus YGL078C, strain dbp3, hits give low values 1 | locus YGL086W, strain mad1, hits give low values 0.982 | locus YGL167C, strain pmr1, hits give low values 1.03 | locus YGL173C, strain kem1, hits give low values 1.04 | locus YGL227W, strain vid30, hits give low values 1.03 | locus YGL240W, strain doc1, hits give low values 1.03 | locus YGL248W, strain PDE1, hits give low values 1.01 | locus YGL253W, strain hxk2, hits give low values 1.02 | locus YGR135W, strain pre9, hits give low values 1.03 | locus YGR229C, strain SMI1, hits give low values 0.978 | locus YGR252W, strain gcn5, hits give low values 0.999 | locus YHR013C, strain ard1, hits give low values 1.06 | locus YHR027C, strain rpn1, hits give low values 1.02 | locus YHR030C, strain SLT2, hits give low values 0.986 and 0.97 | locus YHR079C, strain IRE1 (second series), hits give low values 0.985 | locus YHR079C, strain IRE1, hits give low values 0.99 | locus YHR094C, strain hxt1, hits give low values 0.983 | locus YHR129C, strain ARP1, hits give low values 0.987 | locus YHR142W, strain chs7, hits give low values 1.04 | locus YHR200W, strain rpn10, hits give low values 0.967 | locus YIL066C, strain RNR3, hits give low values 0.98 | locus YIL073C, strain SPO22, hits give low values 0.981 | locus YIL125W, strain kgd1, hits give low values 0.988 | locus YIR030C, strain dcg1, hits give low values 0.982 | locus YJL092W, strain hpr5, hits give low values 1.04 | locus YJL095W, strain BCK1 (second series), hits give low values 1.02 | locus YJL095W, strain BCK1, hits give low values 1.05 and 0.976 | locus YJL115W, strain asf1, hits give low values 1.04 | locus YJL129C, strain trk1, hits give low values 1.04 | locus YJL134W, strain LCB3, hits give low values 0.983 | locus YJL154C, strain vps35, hits give low values 1.01 | locus YJL164C, strain tpk1, hits give low values 1.03 | locus YJL166W, strain qcr8, hits give low values 1.03 | locus YJL168C, strain set2, hits give low values 0.982 | locus YJL187C, strain SWE1 (second series), hits give low values 1 | locus YJR043C, strain POL32, hits give low values 0.97 | locus YJR066W, strain TOR1, hits give low values 0.979 | locus YKL009W, strain mrt4, hits give low values 1.05 | locus YKL068W, hits give low values 0.978 | locus YKL085W, strain MDH1 (second series), hits give low values 0.991 | locus YKL085W, strain MDH1, hits give low values 0.991 | locus YKL160W, strain elf1, hits give low values 1.02 | locus YKR001C, strain vps1, hits give low values 0.993 | locus YKR026C, strain gcn3, hits give low values 0.999 | locus YKR091W, strain srl3, hits give low values 1.03 | locus YLL001W, strain dnm1, hits give low values 1.04 | locus YLL026W, hits give low values 1.03 | locus YLL041C, strain sdh2, hits give low values 1.03 | locus YLR027C, strain aat2, hits give low values 1.03 | locus YLR039C, strain RIC1, hits give low values 0.992 | locus YLR058C, strain SHM2, hits give low values 0.988 | locus YLR102C, strain apc9, hits give low values 0.985 | locus YLR113W, strain HOG1, hits give low values 0.932 | locus YLR221C, strain rsa3, hits give low values 1.04 | locus YLR258W, strain gsy2, hits give low values 1.02 | locus YLR262C, strain YPT6 (second series), hits give low values 1.07 | locus YLR262C, strain YPT6, hits give low values 0.941 | locus YLR268W, strain sec22, hits give low values 0.977 | locus YLR320W, strain mms22, hits give low values 1.03 | locus YLR330W, strain CHS5, hits give low values 0.988 | locus YLR342W, strain FKS1 (second series), hits give low values 0.979 | locus YLR342W, strain FKS1, hits give low values 1.03 | locus YLR357W, strain rsc2, hits give low values 1.04 | locus YLR370C, strain arc18, hits give low values 1.02 | locus YLR371W, strain rom2, hits give low values 0.968 | locus YLR384C, strain iki3, hits give low values 1.03 | locus YLR418C, strain cdc73, hits give low values 1.02 | locus YML016C, strain PPZ1, hits give low values 0.99 | locus YML032C, strain rad52, hits give low values 0.984 | locus YML120C, strain ndi1, hits give low values 1.03 | locus YML124C, strain tub3, hits give low values 0.981 | locus YMR058W, strain fet3, hits give low values 1 | locus YMR078C, strain ctf18, hits give low values 0.982 | locus YMR125W, strain sto1, hits give low values 1.04 | locus YMR129W, hits give low values 1.03 | locus YMR205C, strain PFK2, hits give low values 1.03 | locus YMR223W, strain ubp8, hits give low values 1.01 | locus YMR231W, strain pep5, hits give low values 1.02 | locus YMR263W, strain SAP30, hits give low values 0.996 | [1] 0.967 | locus YNL067W, strain RPL9B, hits give low values 1 | locus YNL071W, strain lat1, hits give low values 1.02 | locus YNL128W, strain TEP1, hits give low values 0.983 | locus YNL183C, strain NPR1, hits give low values 0.929 | locus YNL209W, strain ssb2, hits give low values 1.01 | locus YNL233W, strain BNI4, hits give low values 1.02 | locus YNL248C, strain rpa49, hits give low values 1.04 | locus YNL250W, strain rad50, hits give low values 0.984 | locus YNL271C, strain bni1, hits give low values 0.984 | locus YNL298W, strain CLA4, hits give low values 0.981 | locus YNL307C, strain MCK1, hits give low values 0.983 | locus YNL322C, strain KRE1 (second series), hits give low values 1.03 | [2] 0.998 | locus YNR049C, strain mso1, hits give low values 1.03 | locus YNR052C, strain pop2, hits give low values 0.982 | locus YOL006C, strain TOP1, hits give low values 1.1 | locus YOL012C, strain htz1 0.974 | locus YOL147C, strain pex11, hits give low values 0.994 | locus YOR001W, strain rrp6, hits give low values 1.06 | locus YOR061W, strain CKA2, hits give low values 0.968 | locus YOR069W, strain VPS5, hits give low values 0.987 | locus YOR070C, strain gyp1, hits give low values 1.02 | locus YOR080W, strain dia2, hits give low values 1.03 | locus YOR083W, strain WHI5, hits give low values 1.03 | locus YOR106W, strain vam3, hits give low values 1.03 | locus YOR136W, strain idh2, hits give low values 0.978 | locus YOR144C, strain elg1, hits give low values 0.981 | locus YOR184W, strain ser1, hits give low values 0.988 | locus YOR231W, strain MKK1, hits give low values 0.966 | locus YOR265W, strain rbl2, hits give low values 1.02 | locus YOR270C, strain vph1, hits give low values 1.04 | locus YOR290C, strain snf2, hits give low values 1.03 | locus YOR316C, strain cot1, hits give low values 0.957 | locus YPL051W, strain arl3, hits give low values 1.04 | locus YPL078C, strain atp4, hits give low values 1.05 | locus YPL106C, strain sse1, hits give low values 1.02 | locus YPL240C, strain hsp82, hits give low values 1.02 | locus YPL241C, strain CIN2, hits give low values 0.989 | locus YPL256C, strain CLN2, hits give low values 0.976 | locus YPR119W, strain clb2, hits give low values 0.972 | locus YPR141C, strain kar3, hits give low values 0.958 | locus YPR163C, strain tif3, hits give low values 0.981 | locus YPR167C, strain met16, hits give low values 0.989 | strain wtn01, hits give low values 0.987
